This note sets out measurements from PubChem BioAssay (Tox21).

Assay [1] addresses Cytochrome P450 2C19 (Homo sapiens) (UniProt P33261). Kind of assay: Cytochrome P450 Family 2 Subfamily C Member 19 (CYP2C19) small molecule antagonists: luciferase reporter qHTS assay (AID 1671197). Note: nearly all actives have a fitted effect of over 65% in size. Summed up: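 P450-Glo CYP2C19 screening system; proluciferin substrate; DMSO compound stocks; 10 min RT preincubation; NADPH regeneration, 1 h at 37C; luciferin detection reagent, 20 min RT; luminescence as RLU.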
For orientation: A reporter such as luciferase makes a cellular process visible.

Assay [2] deals with Cytochrome P450 2C9 (Homo sapiens) (UniProt P11712). Description: Cytochrome P450 Family 2 Subfamily C Member 9 (CYP2C9) small molecule antagonists: luciferase reporter qHTS assay (AID 1671198). Note: nearly all actives have a fitted effect of over 50% in size. The gist of the method:
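P450-Glo proluciferin substrate with CYP2C9 enzyme; 10 min RT preincubation, then NADPH regeneration 1 h at 37C; luciferin detection reagent 20 min RT, luminescence in relative luminescence units.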

For assay [3], the target named is Cytochrome P450 1A2 (Homo sapiens) (UniProt P05177). Kind of assay: Cytochrome P450 Family 1 Subfamily A Member 2 (CYP1A2) small molecule antagonists: luciferase reporter qHTS assay (AID 1671199). Note: nearly all actives have a fitted effect of over 50% in size. The gist of the method:
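Human CYP1A2 activity measured with a P450-Glo proluciferin substrate; compounds in DMSO preincubated 10 min at room temperature with enzyme-substrate mix, then NADPH regeneration system added for 1 h. Luciferin detection reagent, 20 min, luminescence read.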

Assay [4] deals with Voltage-gated inwardly rectifying potassium channel KCNH2 (Homo sapiens) (UniProt Q12809). Kind of assay: Human Ether-a-go-go-Related Gene (hERG) channel small molecule antagonists: fluorescence cell-based qHTS assay (AID 1671200). Note: nearly all actives have a fitted effect of over 50% in size. The gist of the method:
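Quantitative HTS in hERG-U2OS cells: thallium entry through the channel reports activity, read as continuous 480/540 nm fluorescence over 2 min after stimulus addition.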

The structures appear in SMILES notation. Values joined by “and” are separate entries in the source; they are usually repeats but may differ in a detail not shown here. Identical values can stand only once. Records with an inconclusive call do not appear. Some structures have more than one record in an assay (separate samples or runs), and their calls can disagree. Active and inactive are the calls of the source. Calls come from the whole dose curve; as a rule, active = well fitted curve in the direction sought with a large enough effect in the repeat runs; inconclusive = weak or mixed curves; inactive = no such curve, though single readings can be large; an effect the other way counts as inactive or inconclusive.
Potency is the fitted concentration of half-maximal effect.

Cytochrome P450 2C9 (Homo sapiens), sequence (P11712 whole entry, looked up): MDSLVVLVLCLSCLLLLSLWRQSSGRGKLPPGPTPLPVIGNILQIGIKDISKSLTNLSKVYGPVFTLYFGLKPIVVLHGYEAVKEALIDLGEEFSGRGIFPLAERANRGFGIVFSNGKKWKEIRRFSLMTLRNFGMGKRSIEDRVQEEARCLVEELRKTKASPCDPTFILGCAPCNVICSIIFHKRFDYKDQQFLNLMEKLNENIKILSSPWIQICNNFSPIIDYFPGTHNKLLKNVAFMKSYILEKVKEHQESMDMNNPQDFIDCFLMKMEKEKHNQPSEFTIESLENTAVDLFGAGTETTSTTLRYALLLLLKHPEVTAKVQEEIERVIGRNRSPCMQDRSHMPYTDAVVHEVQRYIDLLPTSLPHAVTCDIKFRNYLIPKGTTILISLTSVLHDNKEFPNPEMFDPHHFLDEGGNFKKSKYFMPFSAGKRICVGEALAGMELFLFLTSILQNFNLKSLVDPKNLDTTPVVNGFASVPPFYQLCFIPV
Cytochrome P450 2C19 (Homo sapiens), sequence (P33261 whole entry, looked up): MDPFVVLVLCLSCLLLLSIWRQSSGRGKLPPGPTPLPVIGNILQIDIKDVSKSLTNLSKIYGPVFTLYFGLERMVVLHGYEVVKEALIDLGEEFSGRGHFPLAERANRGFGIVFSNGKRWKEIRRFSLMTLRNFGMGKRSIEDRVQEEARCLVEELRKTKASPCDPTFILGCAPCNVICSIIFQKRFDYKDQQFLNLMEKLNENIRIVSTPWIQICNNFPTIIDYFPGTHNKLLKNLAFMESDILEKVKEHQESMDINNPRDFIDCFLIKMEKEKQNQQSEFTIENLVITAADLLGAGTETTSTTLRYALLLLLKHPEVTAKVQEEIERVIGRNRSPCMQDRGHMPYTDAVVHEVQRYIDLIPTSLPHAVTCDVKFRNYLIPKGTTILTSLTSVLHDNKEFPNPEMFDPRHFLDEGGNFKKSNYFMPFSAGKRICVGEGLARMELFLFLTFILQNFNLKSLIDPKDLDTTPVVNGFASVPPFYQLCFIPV
Voltage-gated inwardly rectifying potassium channel KCNH2 (Homo sapiens), sequence (Q12809 whole entry, looked up): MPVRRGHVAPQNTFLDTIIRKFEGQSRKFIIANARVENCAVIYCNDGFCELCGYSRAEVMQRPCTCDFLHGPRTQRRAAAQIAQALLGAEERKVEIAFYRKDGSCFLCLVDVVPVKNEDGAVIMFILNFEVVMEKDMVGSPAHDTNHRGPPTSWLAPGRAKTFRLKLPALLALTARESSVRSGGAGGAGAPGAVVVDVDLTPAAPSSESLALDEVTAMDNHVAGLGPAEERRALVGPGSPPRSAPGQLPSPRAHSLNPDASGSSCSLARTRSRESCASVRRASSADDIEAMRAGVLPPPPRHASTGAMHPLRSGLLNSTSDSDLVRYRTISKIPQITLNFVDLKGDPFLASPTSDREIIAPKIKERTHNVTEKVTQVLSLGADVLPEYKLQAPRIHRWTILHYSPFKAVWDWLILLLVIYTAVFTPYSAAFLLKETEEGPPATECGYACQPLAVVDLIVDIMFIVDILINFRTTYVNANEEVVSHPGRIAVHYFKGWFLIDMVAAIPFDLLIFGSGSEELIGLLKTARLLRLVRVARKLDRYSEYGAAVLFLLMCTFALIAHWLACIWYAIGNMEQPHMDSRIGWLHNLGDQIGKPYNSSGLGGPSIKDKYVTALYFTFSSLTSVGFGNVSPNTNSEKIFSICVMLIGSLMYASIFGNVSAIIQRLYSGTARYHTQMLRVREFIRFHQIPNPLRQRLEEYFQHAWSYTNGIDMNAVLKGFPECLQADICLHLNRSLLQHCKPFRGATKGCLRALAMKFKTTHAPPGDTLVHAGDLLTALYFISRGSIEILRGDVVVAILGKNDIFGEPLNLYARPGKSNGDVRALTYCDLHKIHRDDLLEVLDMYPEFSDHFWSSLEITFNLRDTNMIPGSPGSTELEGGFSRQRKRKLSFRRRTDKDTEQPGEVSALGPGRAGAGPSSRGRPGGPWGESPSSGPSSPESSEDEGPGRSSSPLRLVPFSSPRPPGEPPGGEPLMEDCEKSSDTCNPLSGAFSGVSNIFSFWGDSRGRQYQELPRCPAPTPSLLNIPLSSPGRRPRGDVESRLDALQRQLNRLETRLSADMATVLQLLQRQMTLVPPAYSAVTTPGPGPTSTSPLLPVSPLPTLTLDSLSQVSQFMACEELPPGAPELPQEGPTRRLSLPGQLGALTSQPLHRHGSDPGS
Cytochrome P450 1A2 (Homo sapiens), sequence (P05177 whole entry, looked up): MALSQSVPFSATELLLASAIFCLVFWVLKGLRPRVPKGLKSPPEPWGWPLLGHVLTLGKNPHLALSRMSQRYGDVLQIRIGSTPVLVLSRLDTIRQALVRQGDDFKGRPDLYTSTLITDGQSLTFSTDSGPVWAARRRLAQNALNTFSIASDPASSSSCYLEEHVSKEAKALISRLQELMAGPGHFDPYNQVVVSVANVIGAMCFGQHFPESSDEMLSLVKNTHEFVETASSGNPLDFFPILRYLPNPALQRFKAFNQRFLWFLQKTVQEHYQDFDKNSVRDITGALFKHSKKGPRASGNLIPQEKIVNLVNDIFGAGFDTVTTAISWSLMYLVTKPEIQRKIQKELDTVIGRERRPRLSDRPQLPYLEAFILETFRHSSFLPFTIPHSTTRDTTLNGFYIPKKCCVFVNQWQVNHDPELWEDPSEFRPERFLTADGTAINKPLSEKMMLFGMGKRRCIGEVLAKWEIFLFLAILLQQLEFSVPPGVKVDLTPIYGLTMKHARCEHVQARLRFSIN

For `COc1ccccc1NC(=O)CC(C)=O`, the Potency is 78.5 µM (active) and inactive in assay [1]; 31.3 µM (active) and 35.6 µM (active) in assay [3]. Moreover, the Potency entry in assay [2] and in assay [4] was “inactive” in each case.

With `C=CC(=O)NC(C)(C)CS(=O)(=O)O`, the Potency result in assay [1], in assay [2], in assay [3] and in assay [4] was “inactive” throughout.

For `COc1ccccc1O`, the Potency result in assay [1], in assay [2] and in assay [4] was “inactive” throughout. Moreover, in assay [3], the Potency entry was “inactive and 52.6 µM (active)”.

`CC(C)(C)NCC(O)c1ccc(O)c(CO)c1` (stereo unspecified): the Potency result in assay [1], in assay [2], in assay [3] and in assay [4] was “inactive” throughout.

For the compound `CCOCCO`, the Potency entry in assay [1], in assay [2], in assay [3] and in assay [4] was “inactive” each time.

`COC(=O)C1CCC(C(=O)OC)CC1` (stereo unspecified): the Potency result in assay [1], in assay [2], in assay [3] and in assay [4] was “inactive” in each case.

`CC1=C(/C=C/C(C)=C/C=C/C(C)=C/C(=O)O)C(C)(C)CCC1`: the Potency in assay [1] was 20 µM (active) and 35.5 µM (active); in assay [2] it was 71.1 µM (active) and 39.9 µM (active) and 34.7 µM (active). Further, the Potency result in assay [3] is “inactive”.

For the compound `CC(C)CC(C)CC(O)CC(C)C` (stereo unspecified), the Potency result in assay [1], in assay [2], in assay [3] and in assay [4] was “inactive” throughout.

With `COCC(C)N` (stereo unspecified), the Potency result in assay [1], in assay [2] and in assay [4] was “inactive” each time. Besides, in assay [3], the Potency is 44.8 µM (active).

Consider `NCCNc1cccc2ccccc12`, for which the Potency in assay [1] is 31.7 µM (active) and 21.9 µM (active) and 12.3 µM (active); in assay [2], 20 µM (active) and 31 µM (active) and 27.5 µM (active); in assay [3], 632 nM (active) and 778 nM (active) and 723 nM (active). Moreover, the Potency result in assay [4] was “inactive”.

Turning to `CCN(CC)CCOC(=O)c1ccc(N)cc1`, the Potency entry in assay [1], in assay [2], in assay [3] and in assay [4] was “inactive” in each case.

Consider `NC(=O)N1c2ccccc2C=Cc2ccccc21`, for which the Potency in assay [1] was 70.6 µM (active) and inactive. Besides, the Potency result in assay [2], in assay [3] and in assay [4] was “inactive” throughout.

Turning to `C1CNCCN1`, the Potency was 82 µM (active) and inactive and 72.1 µM (active) in assay [1]; 41.1 µM (active) and inactive in assay [3]. Also, the Potency result in assay [2] and in assay [4] was “inactive” in each case.

For `CC1(C)O[C@@H]2[C@@H](CO[C@@]3(COS(N)(=O)=O)OC(C)(C)O[C@@H]23)O1`, the Potency in assay [1] is 4.9 µM (active). Also, the Potency result in assay [2], in assay [3] and in assay [4] was “inactive” each time.

As for `COC(=O)c1ccc(O)cc1`, the Potency entry in assay [1], in assay [2] and in assay [4] was “inactive” in each case. In addition, the Potency in assay [3] was 32 µM (active) and 35.6 µM (active) and 27.5 µM (active).

For the compound `CCCCCCCC(=O)OCC(O)CO` (stereo unspecified), in assay [1], the Potency is 79.6 µM (active). In addition, the Potency result in assay [2], in assay [3] and in assay [4] was “inactive” each time.

Regarding `C=C(C)OC(C)=O`, the Potency result in assay [1], in assay [2], in assay [3] and in assay [4] was “inactive” throughout.

`OCCCc1ccccc1`: the Potency is 31.7 µM (active) and inactive in assay [1]; 35.6 µM (active) in assay [3]. Moreover, the Potency entry in assay [2] and in assay [4] was “inactive” in each case.

Take `CCCCOC(=O)CCCCCCCCC(=O)OCCCC`: the Potency entry in assay [1], in assay [3] and in assay [4] was “inactive” throughout. Moreover, in assay [2], the Potency was 28.3 µM (active).

For `Cc1cnc(NC(=O)C2=C(O)c3ccccc3S(=O)(=O)N2C)s1`, the Potency entry in assay [1], in assay [3] and in assay [4] was “inactive” throughout. For the same compound, the Potency in assay [2] was 7.98 µM (active) and 11.2 µM (active) and 12.3 µM (active).

In the case of `CC(O)COc1ccccc1` (stereo unspecified), the Potency entry in assay [1], in assay [2], in assay [3] and in assay [4] was “inactive” each time.

As to `Cc1cccc(Nc2cc(Cl)nc(SCC(=O)O)n2)c1C`, the Potency result is “inactive and 7.76 µM (active)” in assay [1]; 31.7 µM (active) and 29.2 µM (active) and 17.4 µM (active) in assay [2]. Also, the Potency result in assay [3] and in assay [4] was “inactive” each time.

For `N[C@@H](Cc1c[nH]c2ccc(O)cc12)C(=O)O`, the Potency result in assay [1] and in assay [4] was “inactive” in each case. For the same compound, the Potency in assay [2] was 27.5 µM (active) and 34.7 µM (active); in assay [3], 30.8 µM (active) and 30.9 µM (active).

On to `O=c1cc[nH]c(=O)[nH]1`, for which the Potency result in assay [1], in assay [2], in assay [3] and in assay [4] was “inactive” throughout.

For the compound `O=C1OC(c2ccc(O)cc2)(c2ccc(O)cc2)c2ccccc21`, the Potency in assay [1] was 28.1 µM (active) and 17.8 µM (active) and 11 µM (active); in assay [2] it was 19.9 µM (active) and 20 µM (active) and 12.3 µM (active); in assay [3], 56 µM (active) and inactive; in assay [4], “inactive and 38.9 µM (active)”.

For `COC1=CC(=O)C[C@@H](C)[C@]12Oc1c(Cl)c(OC)cc(OC)c1C2=O`, the Potency is 70.4 µM (active) and inactive in assay [1]; 44.8 µM (active) and inactive in assay [2]. Besides, the Potency entry in assay [3] and in assay [4] was “inactive” in each case.

Consider `CCN1CCCC1=O`, for which the Potency result in assay [1], in assay [2], in assay [3] and in assay [4] was “inactive” in each case.

With `CCCCCCCCCCCCCCCCCC(=O)OCC(O)CO` (stereo unspecified), the Potency result in assay [1], in assay [2], in assay [3] and in assay [4] was “inactive” throughout.
